Screening data: PubChem BioAssay, National Center for Advancing Translational Sciences (NCATS)
Giardia kill: kills Giardia lamblia; hit rate 0.15% among 340,000; Giardia lamblia trophozoite viability; activity change, % at 7.66 µM, hits read low; in the data active means activity change below about -80%; inconclusive means between about -30% and that limit;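 further: parasites exposed to compound for two days anaerobically before the ATP read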
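Giardia trophozoites, 100 cells per well, were exposed to compounds for 48 hrs at 37 deg C under anaerobic conditions; viability was then read as ATP content by bioluminescence after 15-30 min at room temperature.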
DT40 TDP1 CPT: DT40-hTDP1 cell growth loss with CPT. chicken DT40 Tdp1-/-;hTDP1 cells + 20 nM CPT, ATP luminescence, 48 h. Potency, µM (top dose mostly 46.2 µM), inactives show at the highest dose activity change, negative = growth inhibition, hits mostly inhibitors. hit rate 12% among 420,000. AID 686979; further: potency means the concentration at half of the fitted maximal effect; nearly all actives have a fitted effect of over 55% in size
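Chicken DT40 Tdp1-/- cells stably complemented with human TDP1 were seeded at 400 cells/well in medium containing 20 nM camptothecin, exposed to pin-transferred compounds, and grown at 37 °C for at least 48 hr. Viability was read as ATP luminescence.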
TDP1 inh: inhibitors of human tyrosyl-DNA phosphodiesterase TDP1; Q9NUW8; recombinant TDP1, AlphaScreen DNA substrate cleavage; Potency, µM (highest dose often 130 µM), for inactives: at the highest dose activity change, negative = inhibition, hits mostly inhibitors; hit rate 0.28% among 350,000; further: potency means the concentration at half of the fitted maximal effect; nearly all actives have a fitted effect of over 40% in size
Target sequence (Q9NUW8 whole entry, looked up): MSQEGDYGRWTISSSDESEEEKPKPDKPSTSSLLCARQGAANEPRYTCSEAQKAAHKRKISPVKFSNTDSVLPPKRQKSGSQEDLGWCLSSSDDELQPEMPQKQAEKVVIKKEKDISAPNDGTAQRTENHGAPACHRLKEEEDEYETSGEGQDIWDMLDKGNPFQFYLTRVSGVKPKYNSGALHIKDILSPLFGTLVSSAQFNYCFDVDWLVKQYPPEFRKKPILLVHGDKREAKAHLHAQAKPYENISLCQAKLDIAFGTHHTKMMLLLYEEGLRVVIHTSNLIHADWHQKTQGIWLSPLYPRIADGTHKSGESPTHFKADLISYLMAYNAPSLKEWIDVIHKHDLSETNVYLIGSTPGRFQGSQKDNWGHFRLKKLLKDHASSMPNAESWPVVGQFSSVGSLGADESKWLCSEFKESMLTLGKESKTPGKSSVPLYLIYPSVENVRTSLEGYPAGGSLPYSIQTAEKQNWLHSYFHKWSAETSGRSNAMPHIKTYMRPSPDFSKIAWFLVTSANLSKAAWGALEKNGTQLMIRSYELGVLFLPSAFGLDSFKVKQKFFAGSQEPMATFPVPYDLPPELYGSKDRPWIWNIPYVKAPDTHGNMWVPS
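Tdp1 1 nM final; 15 min RT w/ cpd; substrate 15 nM, 5 min; beads 10 ug/ml, 10 min; AlphaScreen read. Neg ctrl: no enzyme.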
IL1B secr inh: inhibitors of inflammasome signaling (IL-1 beta secretion); THP-1 LPS/ATP IL-1B secretion, AlphaLISA, 16 h; active compounds read low; activity change, % at 57.5 µM; hit rate 4.7% among 360,000; AID 743279; in the data active means activity change below about -50%; inconclusive means mostly about -30% to -49%
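Secreted IL-1B measured by AlphaLISA bead assay after 16 h compound exposure of THP-1 cells; compounds (final up to 57.5 uM) added 1 h before LPS (250 ng/mL) and ATP (1.25 mM) stimulation; lower signal means less secretion.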
ELG1 repair inh: ELG1-dependent DNA repair inhibition; HEK293T ELG1-luciferase reporter, luminescence, 16 h; DNA damage induced by 5-fluorouridine; Potency, µM (doses to about 46.1 µM), without a hit: at the highest dose activity change, negative = inhibition, hits mostly inhibitors; hit rate 2.3% among 330,000; further: potency means the concentration at half of the fitted maximal effect; nearly all actives have a fitted effect of over 55% in size
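5-Fluorouridine DNA damage + compound/DMSO, 2,000 cells/well, 16 h, 37 °C/5% CO2. ONE-Glo, 30 min RT, luminescence. Readout = decrease in reporter signal.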
TDP1 cell noCPT: qHTS for Inhibitors of human tyrosyl-DNA phosphodiesterase 1 (TDP1): qHTS in cells in absence of CPT. AID 686978, 2013. DT40 Tdp1-/- hTDP1 cells, no CPT, ATP luminescence, 48 h. hit rate 15% among 420,000. Potency, µM (top dose mostly 46.2 µM), for the others: at the top dose activity change, negative = growth inhibition, usual class: inhibitors; further: potency means the concentration at half of the fitted maximal effect; nearly all actives have a fitted effect of over 55% in size
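Growth kinetics read by CellTiter-Glo luminescence after ≥48 hr at 37 °C. Cells: DT40 Tdp1-/- stably carrying human TDP1, 400 per well, compound exposure in the absence of CPT (DMSO vehicle).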
The depositor's hits bear a star; [ ] = dose if it differs, or a comment. Most compounds without a hit are left out; they make up all but 19% or so of the library. Unless noted, the call rests on the fitted dose curve; in most records, active means well fitted curve in the direction sought with a large enough effect; inconclusive means small, poorly fitted or top-dose-only effect, or another doubt; inactive means no such curve, though single readings can be large; an effect the other way counts as inactive or inconclusive. On the % scale 0 is the no-effect control and ±100 the full control effect.

What do the screens show for `COc1ccc(CC(=O)NCC2CCCN(Cc3cc(OC)cc(OC)c3)C2)cc1` (stereo unspecified)?
Giardia kill: 5; DT40 TDP1 CPT: -21%; IL1B secr inh: -50*; ELG1 repair inh: 2%; TDP1 cell noCPT: -12%

What do the screens show for `CCN(CC(=O)NC(C)C)C(=O)[C@H](C)NC(=O)c1ccc(Br)cc1`?
Giardia kill: 30; DT40 TDP1 CPT: 10%; TDP1 inh: 4%; IL1B secr inh: 15; ELG1 repair inh: -14%; TDP1 cell noCPT: 6%

How did NC(Cc1ccc(C(F)(F)F)cc1)c1csc(Nc2ncccn2)n1 (stereo unspecified) do in these assays?
DT40 TDP1 CPT: 9.2µM*; IL1B secr inh: -53*; TDP1 cell noCPT: 9.2µM*

How did CC(=O)c1ccc(Nc2ccc3cc(S(=O)(=O)N4CCCC4)ccc3n2)cc1 do in these assays?
DT40 TDP1 CPT: 21µM*; TDP1 inh: -3%; TDP1 cell noCPT: inconclusive

What do the screens show for `COC(=O)c1ccc(C(=O)OC)c(NC(=O)COC(=O)C2CCCCC2)c1`?
Giardia kill: -10; DT40 TDP1 CPT: inconclusive; TDP1 inh: 0%; IL1B secr inh: 12; ELG1 repair inh: 22%; TDP1 cell noCPT: -2%

What do the screens show for `CCOc1ccc(NC(=O)COc2ccc(C(=O)NCc3cccnc3)cc2OC)cc1`?
Giardia kill: -13; DT40 TDP1 CPT: inconclusive; IL1B secr inh: 5; ELG1 repair inh: -23%; TDP1 cell noCPT: inconclusive

How did Cc1ccc(NC(=O)CSC2=NN3CCCC(=O)N=C3S2)cc1Cl do in these assays?
Giardia kill: 28; DT40 TDP1 CPT: inconclusive; TDP1 inh: 4%[0.0935 µM]; IL1B secr inh: -11; ELG1 repair inh: 9%; TDP1 cell noCPT: 21µM*

What do the screens show for `CN(C)c1cccc(C(=O)NCC2Cc3cccc(-c4cncnc4)c3O2)c1` (stereo unspecified)?
DT40 TDP1 CPT: -8%[9.04 µM]; TDP1 cell noCPT: -26%

What do the screens show for `NC(=O)c1ccc(NC(=O)CS(=O)(=O)c2cn(CC(=O)N3CCCCC3)c3ccccc23)cc1`?
Giardia kill: -9; DT40 TDP1 CPT: 0%; TDP1 inh: 3%[56.1 µM]; IL1B secr inh: -12; ELG1 repair inh: 15%; TDP1 cell noCPT: 8%

What do the screens show for `COc1ccc(S(=O)(=O)N2CCCC(C(=O)N3CCN(Cc4ccccc4)CC3)C2)cc1Cl` (stereo unspecified)?
DT40 TDP1 CPT: 21µM*; IL1B secr inh: inconclusive; TDP1 cell noCPT: 15µM*

What do the screens show for `C/C(=N\NC(=O)C(O)(c1ccccc1)c1ccccc1)c1ccc(C)o1`?
Giardia kill: -7; DT40 TDP1 CPT: inconclusive; TDP1 inh: 4%; IL1B secr inh: 7; ELG1 repair inh: -13%; TDP1 cell noCPT: 18µM*

What do the screens show for `CC[C@]1(c2ccccc2C)ON(c2ccccc2C(F)(F)F)C1=O`?
Giardia kill: -3; DT40 TDP1 CPT: -3%; IL1B secr inh: -2; ELG1 repair inh: 6%; TDP1 cell noCPT: -14%

What do the screens show for `CCCCNC(=O)CCC(=O)Nc1ccc2nc(N3CCCCC3)cc(C)c2c1`?
Giardia kill: -16; DT40 TDP1 CPT: inconclusive; TDP1 inh: 3%; IL1B secr inh: -29; ELG1 repair inh: inconclusive; TDP1 cell noCPT: inconclusive

Results for COc1ccc(NC(=O)C(c2ccc(OC)cc2)n2c(=O)c(-c3ccco3)nc3ccccc32)cc1 (stereo unspecified) ?
DT40 TDP1 CPT: inconclusive; IL1B secr inh: -9; TDP1 cell noCPT: inconclusive

Results for CCCN1C(=O)/C(=C\C=C2\N(CC)c3ccccc3C2(C)C)SC1=S ?
Giardia kill: 21; DT40 TDP1 CPT: 16µM*; TDP1 inh: 6%; IL1B secr inh: 6; ELG1 repair inh: -5%; TDP1 cell noCPT: 13µM*

What do the screens show for `CCc1ccc(Nc2cc(C(=O)NCCCN(C)c3ccccc3)c3ccccc3n2)cc1`?
DT40 TDP1 CPT: inconclusive; TDP1 inh: 5%; TDP1 cell noCPT: 13µM*

Results for C[C@H](CO)N1C[C@H](C)[C@@H](CN(C)Cc2ccncc2)Oc2c(NC(=O)CCCCCC(=O)Nc3ccccc3N)cccc2C1=O ?
Giardia kill: 8; DT40 TDP1 CPT: inconclusive; TDP1 inh: 2%; IL1B secr inh: 1; ELG1 repair inh: 1%; TDP1 cell noCPT: 23µM*

Results for CSCCC(c1nc2ccccc2[nH]1)n1c(/C=C/c2ccc(F)c(F)c2)nc2ccccc21 (stereo unspecified) ?
DT40 TDP1 CPT: inconclusive; IL1B secr inh: -21; TDP1 cell noCPT: inconclusive

What do the screens show for `CCCC(=O)Nc1cccc(NC(=O)c2ccc(C)c([N+](=O)[O-])c2)c1`?
Giardia kill: 11; DT40 TDP1 CPT: inconclusive; TDP1 inh: 5%; IL1B secr inh: -20; ELG1 repair inh: inconclusive; TDP1 cell noCPT: inconclusive

What do the screens show for `COc1ccc(Cl)cc1NC(=S)N1CC(C)OC(C)C1` (stereo unspecified)?
Giardia kill: -5; DT40 TDP1 CPT: -1%; TDP1 inh: 3%[56.1 µM]; IL1B secr inh: 8; ELG1 repair inh: 0%; TDP1 cell noCPT: 1%

How did S=C(NCCc1ccccc1)Nc1ccc(Nc2ccccc2)cc1 do in these assays?
Giardia kill: 21; DT40 TDP1 CPT: 16µM*; TDP1 inh: 8%; IL1B secr inh: inconclusive; ELG1 repair inh: inconclusive; TDP1 cell noCPT: inconclusive

Results for O=C(Nc1nc(-c2ccc(S(=O)(=O)N3CCCC3)cc2)cs1)c1cccs1 ?
Giardia kill: -17; DT40 TDP1 CPT: inconclusive; TDP1 inh: 5%; IL1B secr inh: inconclusive; ELG1 repair inh: 8.2µM*; TDP1 cell noCPT: 15µM*

Results for COc1cc(OC)nc(Nc2nc(C(N)Cc3ccc(F)cc3)cs2)n1 (stereo unspecified) ?
DT40 TDP1 CPT: 21µM*; TDP1 cell noCPT: 23µM*

What do the screens show for `O=C(Nc1nc2c(F)cccc2s1)c1ccco1`?
Giardia kill: -16; DT40 TDP1 CPT: -16%; IL1B secr inh: -25; ELG1 repair inh: inconclusive; TDP1 cell noCPT: -8%
